A selection: hits, their analogues and other compounds. The true share with any hit is near 0.74%.
PINK1 expr mod: A Quantitative High throughput Screen to Identify Chemical Modulators of PINK1 Expression; PINK1 immunofluorescence, high-content cytometry, 24 h; Potency, µM (series often up to 76.6 µM), inactives show at the highest dose activation (PINK1 increase), most hits filed as activators; 0.2% of 410,000 active; active = well fitted activation curve with a large enough effect; inconclusive = small, poorly fitted or top-dose-only effect; cell line not stated here; also: potency is read from the fitted curve at half-maximal effect; % of control where 0% means no effect; nearly all actives have a fitted effect of over 65% in size
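A stable cell line was treated with compounds at 5 concentrations for 24 hours, with CCCP as control. PINK1 levels and mitochondrial localization were measured by immunofluorescence with mitochondrial, cell and nuclear markers after fixation, read by laser-scanning cytometry.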
Vif-APOBEC3G blk: qHTS for Inhibitors of Vif-A3G Interactions: qHTS; DNA dC->dU-editing enzyme APOBEC-3G (Homo sapiens), Q9HC16; HeLa A3G-eYFP + Vif (tagged APOBEC3G with the HIV-1 protein that degrades it), YFP fluorescence, overnight; Potency, µM (top dose mostly 46.1 µM), for inactives: at the highest dose activity, negative = active, most hits filed as inhibitors; 0.076% of 410,000 active; AID 602310, 2012; also: potency is read from the fitted curve at half-maximal effect; % is scaled to controls: 0 for no effect and ±100 for the full control effect; nearly all actives have a fitted effect of over 60% in size
Target sequence (Q9HC16 whole entry, looked up): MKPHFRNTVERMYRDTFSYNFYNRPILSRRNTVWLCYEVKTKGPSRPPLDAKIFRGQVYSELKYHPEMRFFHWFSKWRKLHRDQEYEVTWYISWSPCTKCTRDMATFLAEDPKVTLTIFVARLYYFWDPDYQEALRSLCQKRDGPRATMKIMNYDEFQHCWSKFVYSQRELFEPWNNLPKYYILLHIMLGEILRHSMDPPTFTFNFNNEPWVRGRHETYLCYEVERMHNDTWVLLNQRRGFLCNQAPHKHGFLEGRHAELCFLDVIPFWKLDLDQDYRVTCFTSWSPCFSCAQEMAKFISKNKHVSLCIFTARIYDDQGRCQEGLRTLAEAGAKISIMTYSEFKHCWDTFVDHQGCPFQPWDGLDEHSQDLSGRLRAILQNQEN
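Read-out is eYFP fluorescence (Ex 488/Em 500-530) from Vif-expressing HeLa A3G-eYFP cells; more signal means A3G escaped Vif-mediated degradation. Cells plated overnight, compound pinned in, incubated overnight at 37 deg C.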
pAkt inh: HTS Assay for Inhibitors of Akt Phophorylation: Primary Screen; activity change, % for hits at 50 µM; AID 651550, 2012; 0.32% of 360,000 active; Neuro2A IGF-stimulated pAkt S473 HTRF, 20 min; stronger effect = lower value; in the data active = activity change below about -80%; inconclusive = mostly about -51% to -80%; also: % is scaled to controls: 0 for no effect and ±100 for the full control effect
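Neuro2A cells (4,500/well, DMEM with 0.5% FBS) were treated with compound at a single 50 µM final concentration, stimulated with 6 nM IGF for 20 min at 37 °C, and lysed. Phospho-Akt Ser473 was read by HTRF as 665/615 ratio ×10^4.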
LDHA block: qHTS assay for inhibitors of human lactate dehydrogenase; L-lactate dehydrogenase A chain (Homo sapiens), P00338; purified LDHA, NADH/diaphorase-resazurin fluorescence; stronger effect = lower value; activity change, % (values are at about 110 or 230 µM); 0.15% of 480,000 active; AID 1347041, 2019; in the data active = activity change below about -30%; inconclusive = mostly about -25% to -30%;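 also: plate controls were DMSO wells for no effect and wells without enzyme for full effect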
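Enzyme activity of human lactate dehydrogenase 5 (2 nM; 0.06 mM NADH, 0.2 mM pyruvate, 5 min, RT) is measured via a resazurin/diaphorase fluorescence readout of residual NADH.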
GRP78 ERSR act: qHTS for Inducers of the Endoplasmic Reticulum Stress Response (ERSR) in Human Glioma: qHTS; U87-MG GRP78 promoter luciferase reporter, 16 h; Potency, µM, for inactives: top-dose activation, hits mostly activators; 0.02% of 420,000 active; AID 602332, 2012; also: potency is read from the fitted curve at half-maximal effect; series mostly up to about 76 µM; % of control where 0% means no effect; nearly all actives have a fitted effect of over 35% in size
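ERSR induction read as luciferase luminescence (Bright-Glo, 10 min at room temperature) in stably transfected human U87-MG glioma cells exposed to compounds for 16 h, using GRP78 as sensor.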
Vif-APOBEC3F blk: qHTS for Inhibitors of Vif-A3F Interactions: qHTS. HeLa A3F-eYFP + Vif (tagged APOBEC3F with the HIV-1 protein that degrades it), YFP fluorescence increase. Potency, µM (titrated, usually from 46.1 µM), inactives show at the top dose activity, negative = active. 0.2% of 390,000 active. AID 602313, 2012; also: potency is read from the fitted curve at half-maximal effect; % of control where 0% means no effect; nearly all actives have a fitted effect of over 65% in size
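Fluorescence increase (Ex 488/Em 500-530) after overnight compound treatment at 37 deg C flags inhibition of Vif-driven A3F-eYFP loss in stable HeLa A3F-eYFP/Vif cells seeded overnight beforehand.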
Active calls of the source: *; i = inactive; ? = inconclusive; . = not tested or not shown; [ ] = remark or other dose. Unless noted, calls follow the shape of the dose curve; as a rule, active = well fitted curve in the direction sought with a large enough effect; inconclusive = small, poorly fitted or top-dose-only effect, or another doubt; inactive = no such curve, though single readings can be large; an effect the other way counts as inactive or inconclusive.

SMILES	PINK1 expr mod	Vif-APOBEC3G blk	pAkt inh	LDHA block	GRP78 ERSR act	Vif-APOBEC3F blk
Clc1ccc2c(Cl)cc[n+](CCC3CCCCC3)c2c1	1%	-5%	.	-36*	-3%	.
O=C1/C(=C/c2cccc(O)c2)SC(=S)N1CC1CCCO1 (stereo not drawn)	5%	-6%	i	-1	6%	6%
Cc1nc2c(c(=O)c3ccccc3n2C)c2nc3ccccc3n12	.	.	.	0	.	.
CCOC(=O)c1cc(-c2ccccc2)n(CCC(=O)Nc2ccc(C(F)(F)F)cc2)c1C	40µM*	2%	.	3	?	-18%
COc1cc(/C=C2\SC(=S)N(NC(=O)c3ccccc3OC)C2=O)ccc1O	3%	-3%	i	2	12%	22µM*
Cc1ccc(OC(C)C(=O)Nc2cccc3cccnc23)cc1C (stereo not drawn)	.	.	.	10	.	.
O=[N+]([O-])C(Cl)C(=Nc1ccc(Br)cc1)n1nnc2ccccc21 (stereo not drawn)	.	.	.	24	.	.
COc1ccc(CN(CC(=O)NC2CCCC2)C(=O)CCC(=O)Nc2nc(C)cs2)cc1	2%	2%	i	-7	-3%	-4%
COc1ccc(C2=NN(c3nc(C(=O)O)cs3)C(O)(C(F)(F)F)C2)c(OC)c1 (stereo not drawn)	0%	0%	i	-63*	14%	-8%
O=C(CNc1cccc(S(=O)(=O)N2CCCCC2)c1)N1CCN(C(=O)c2cccs2)CC1	.	.	.	-9	.	.
CN1CCN(C(=O)CN2CCN(C(C(=O)O)c3cn(CC(=O)O)c4cc(F)ccc34)CC2)CC1 (stereo not drawn)	.	.	.	2	.	.
CC(C)OC(=O)c1cc(C(=O)OC(C)C)cc([N+](=O)[O-])c1	.	.	.	.	-1%	.
Cc1cc(C(=O)OC(C)C(=O)Nc2ccc(F)cc2Cl)c(C)o1 (stereo not drawn)	.	.	.	2	.	.
CC[n+]1c(/C=C2/C=C(C)CC(C)C2)sc2ccccc21 (stereo not drawn)	?	10%	i	1	9%	6%
CCc1c(C)nc2ncnn2c1N1CCC(C(=O)Nc2ccccc2)CC1	13µM*	2%	?	3	-3%	1%
O=C(CSc1ncc(C(F)(F)F)cc1Cl)c1ccc[nH]1	.	.	.	-15	.	.
Cc1ccc(C(=O)N2CCN(c3ccccc3)CC2)cc1S(=O)(=O)N1CCCC1	1%	5%	-107%*	-6	-3%	-7%
CCN1CCC(O)(C#Cc2ccccc2)CC1	2%	-9%	i	0	0%	6%
CC(=O)Nc1ccc2c(C(C(=O)O)N3CCN(c4cc(C)c5ccccc5n4)CC3)c[nH]c2c1 (stereo not drawn)	.	.	.	16	.	.
CCC(C)NC(=O)Nc1ccc(-c2noc(-c3ccncc3)n2)cc1 (stereo not drawn)	.	.	.	1	.	.
O=c1ccc2ccc(O)c(O)c2o1	.	.	.	.	41µM*	.
CCOC(=O)CC1=NS(=O)(=O)c2ccccc2N1	0%	1%	-106%*	0	-4%	-6%
COCCN1CCN(C(=O)c2cc(COc3ccc(F)cc3F)on2)CC1	0%	0%	i	-56*	-3%	-8%
Cc1sc2nc(CSc3nnnn3-c3ccc(Cl)cc3)[nH]c(=O)c2c1C	?	-19%	i	-15	-4%	32µM*
CCOC(=O)c1ccc(Nc2nc3ccccc3nc2NS(=O)(=O)c2ccc(Cl)cc2)cc1	1%	-27%	.	-4	-3%	7.1µM*
SMILES	PINK1 expr mod	Vif-APOBEC3G blk	pAkt inh	LDHA block	GRP78 ERSR act	Vif-APOBEC3F blk
COc1cc(NS(=O)(=O)c2ccc(NC(=O)COc3ccccc3Cl)cc2)nc(OC)n1	-2%	-7%	-125%*	5	0%	-7%
Cc1noc(C)c1C(=O)N1CCC2(CCCN(C(c3ccccc3)c3ccccc3)C2)CC1	0%	.	.	.	28µM*	.
N#CC(C#N)=C1C=CC=CN1/C(=C\c1ccco1)C(=O)c1ccccc1	-1%	?	i	1	-14%	20µM*
COc1ccc(C(=O)NCCCN2CCOCC2)cc1	3%	-5%	i	-4	-3%	-3%
CC1CC(C)(C)N(C(=O)CN2CCN(C)CC2)c2ccccc21 (stereo not drawn)	6%	6%	i	-35*	-5%	-4%
Cc1ccc(NC(=O)C(Nc2ccc3oc(C)nc3c2)c2ccccc2)cc1 (stereo not drawn)	.	.	.	10	.	.
CC(C)CNc1nc(-c2ccc3c(c2)CCC(=O)N3)cs1	.	.	.	11	.	.
CCN(CC)CCCNCC(=O)Nc1cc(C)on1	1%	-5%	i	-30*	-2%	-6%
Cc1cc(C)cc(NC(=O)CN(C)S(=O)(=O)c2cnc[nH]2)c1	0%	-5%	-116%*	-6	-4%	-5%
O=c1[nH]c(=O)n(-c2ccccc2)c2c1CN(C1CCCCC1)CN2	.	.	.	3	.	.
C/C=C/c1ccc(OCC(=O)N2CCN(S(=O)(=O)c3ccc(F)cc3)CC2)c(OC)c1	.	.	.	1	.	.
Cc1cccc(C(=O)N/C(=C/c2ccco2)C(=O)O)c1	.	.	.	22	.	.
COc1ccc(CN2CCN(Cc3ccco3)CC2)cc1OC	1%	-1%	i	-34*	-4%	-11%
O=C(CSc1nc(Cl)nc2nc[nH]c12)Nc1cccc(F)c1	.	.	.	-5	.	.
Cc1cccc(C(=O)Oc2csc(=S)n2C(=O)c2cccc(C)c2)c1	0%	-1%	i	-33*	-4%	-24%
N#Cc1nc(-c2ccc(COc3ccccc3)o2)oc1NCc1ccccc1	2%	-6%	.	-3	-1%	-15%
O=C(NCCc1cccs1)c1ccc(Cl)c(Cl)c1	2%	-6%	i	-3	1%	2.5µM*
COc1cc(C2=NOC(C(=O)NCc3ccco3)C2)cc(OC)c1OC (stereo not drawn)	11µM*	?	i	-1	-6%	-9%
O=C(CN1C(=O)CSc2ncccc21)Nc1cccc(Cl)c1	-2%	?	i	-2	4%	10µM*
CSc1ccc(CN(C)CC(=O)Nc2c(F)cccc2F)cc1	0%	-4%	i	-33*	-4%	-3%
Cc1ccc(S(=O)(=O)N(C)c2ccc(NS(C)(=O)=O)cc2)cc1	-2%	-5%	-120%*	-1	-4%	-21%
NNc1cc(C(F)(F)F)ccc1Cl	.	.	.	3	.	.
CCOC(=O)C1=C(Cc2ccc(F)cc2)C(=O)c2ccccc2C1=O	10%[38.3 µM]	?	.	61	?	25µM*
